# PI4K2A inh: blocks human PI4K2A kinase activity; Q9BTU6; purified PI4K2A, ADP-Glo luminescence, 1 h; active compounds read low; activity change, negative = inhibition, % at 76.9 µM; 420,000 compounds, 0.13% hits; AID 1346378; in the data active = activity change below about -50%; inconclusive = mostly about -30% to -49%;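 also: -100% = wells without enzyme as full effect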
# Target sequence (Q9BTU6 whole entry, looked up): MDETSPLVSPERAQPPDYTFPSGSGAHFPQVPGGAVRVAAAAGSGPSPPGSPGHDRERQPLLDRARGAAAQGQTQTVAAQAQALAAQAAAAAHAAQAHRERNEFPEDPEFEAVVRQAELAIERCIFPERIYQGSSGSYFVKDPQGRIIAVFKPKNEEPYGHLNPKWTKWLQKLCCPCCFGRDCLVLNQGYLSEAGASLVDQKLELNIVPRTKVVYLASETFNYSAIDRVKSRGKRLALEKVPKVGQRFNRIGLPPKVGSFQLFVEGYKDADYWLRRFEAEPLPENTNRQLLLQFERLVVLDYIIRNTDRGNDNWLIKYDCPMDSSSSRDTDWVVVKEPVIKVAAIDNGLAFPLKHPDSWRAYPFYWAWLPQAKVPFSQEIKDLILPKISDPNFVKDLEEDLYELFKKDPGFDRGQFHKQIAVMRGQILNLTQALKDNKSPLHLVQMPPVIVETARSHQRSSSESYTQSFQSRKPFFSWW
#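 PI4K2A activity was measured by ADP-Glo luminescence: enzyme (4 ug/mL stock) and phosphatidylinositol (1.2 mM stock) in Tris pH 7.5/MgCl2/EGTA/Triton X-100 buffer were reacted with ATP (300 microM stock) for one hour at ambient temperature.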
# rTrxR1 inhibitor: blocks rat thioredoxin reductase 1. recombinant rTrxR1, NADPH fluorescence consumption, selenite substrate. Potency, µM (doses to about 114 µM), without a hit: at the highest dose activity change, negative = inhibition, most hits filed as inhibitors. 390,000 compounds, 1% hits; also: potency is read from the fitted curve at half-maximal effect; nearly all actives have a fitted effect of over 65% in size
#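 Rat TrxR1 (90 nM in the dispensed reagent) was pre-reduced with 400 uM NADPH for 5 min at room temperature, then incubated with compound for 15 min. After 400 uM selenite was added, NADPH fluorescence (Ex 340/Em 450 nm) was followed for 8 min.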
# TrxR1 substrate: is turned over as a substrate by rat TrxR1; O89049; purified TrxR1 substrate turnover, NADPH consumption readout; Potency, µM (highest dose often 114 µM), for the others: at the highest dose activity change, negative = substrate turnover; 390,000 compounds, 0.01% hits; AID 588456; also: potency is read from the fitted curve at half-maximal effect; nearly all actives have a fitted effect of over 50% in size
#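 Rat TrxR1, dispensed at 90 nM, was prereduced with 400 uM NADPH (final) for 5 min at ~22 deg C, then incubated with compound 15 min before 400 uM selenite. A first-read NADPH fluorescence drop versus no-compound background flagged substrates.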
# GALK inhibitor: inhibitors of human galactokinase | 270,000 compounds, 0.007% hits | Purified GALK, Kinase-Glo residual ATP luminescence | Potency, µM (doses to about 57.5 µM), for the others: at the highest dose activity change, negative = inhibition, usual class: inhibitors | P51570; also: potency is read from the fitted curve at half-maximal effect
#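 GALK at 5 nM final was combined with compound, 35 uM ATP and 100 uM galactose in HEPES pH8.0 with MgCl2 and DTT. The reaction ran one hour at room temperature before luminescent ATP detection.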
# The depositor's hits bear a star; ? = inconclusive; / = no result given; [ ] = dose if it differs, or a comment. Only some compounds are listed: those with a hit (about 1.1% of all), similar ones and a draw of the others. Unless noted, calls follow the shape of the dose curve; as a rule, active = well fitted curve in the direction sought with a large enough effect; inconclusive = small, poorly fitted or top-dose-only effect, or another doubt; inactive = no such curve, though single readings can be large; an effect the other way counts as inactive or inconclusive. Unless noted, % is scaled to controls: 0 for no effect and ±100 for the full control effect.
SMILES,PI4K2A inh,rTrxR1 inhibitor,TrxR1 substrate,GALK inhibitor
CC(=O)c1ccccc1NS(=O)(=O)c1cc2c(cc1C)NC(=O)CO2,-1.4,12.6%[57.1 µM],-1.1%[57.1 µM],/
COC(=O)C1(C)COP(=O)(Nc2ccc(OC)cc2)OC1 (stereo not given),1.7,/,/,/
Cc1oc(-c2ccc(Cl)cc2)nc1CS(=O)CC(=O)NC1CCCCC1 (stereo not given),-5.1,25.1µM*,14.5%,-1.4%
CC(C)(C)n1ncc2c(=O)n(Cc3ccc(Cl)cc3C(F)(F)F)cnc21,/,1.5%,-2.8%,/
O=C(O)c1cccc(NC2=C(Cl)C(=O)c3ccccc3C2=O)c1,-27.1,?,-15.8%,-2.1%
Cc1nnsc1S(=O)c1ccc(Cl)cc1 (stereo not given),0.2,-21.6%,-1.0%,4.5%
O=C(COC(=O)/C=C/c1ccco1)NCc1ccccc1,1.8,10.1%[57.1 µM],5.5%[57.1 µM],-1.5%
Cn1c2ccccc2c2ccc3c(c21)C(=O)C=CC3=O,-15.0,-70.8%[57.1 µM],15.3%[11.4 µM],/
COc1ccc(S(=O)(=O)N2CCN(C(=O)C3COc4ccccc4O3)CC2)cc1 (stereo not given),-7.6,50.1µM*,-3.5%,/
Cc1cccc(N=C2NC(=O)/C(=C/C=C/c3ccco3)S2)c1C,-27.3,?,-15.9%,0.4%
CCOC(=O)c1c(C)[nH]c(C)c1C(=O)COC(=O)/C=C/c1ccco1,-7.0,20µM*,-4.6%,/
COc1ccc(C(=O)N/N=C/c2ccc(N3CCOCC3)o2)cc1OC,-0.3,28.2µM*,-10.3%,-0.6%
COC(=O)Cc1ccc2sc(-c3ccccc3)nc2c1,-62.3*,2.0%,-1.4%,3.1%
Cc1ccc(NC(=O)Cn2ccn(Cc3ccc(Cl)cc3)c(=O)c2=O)cc1C,-3.8,11.0%,2.5%,/
COc1ccccc1C1Nc2c(sc3nc(C)cc(C)c23)C(=O)N1c1ccccc1 (stereo not given),-0.8,94.0%,79.1%,/
CCCCN(CCN(CCCC)C(=O)N1CCOCC1)C(=O)N1CCOCC1,-3.0,/,/,/
CC1(C)CC(=O)C(C(c2cc([N+](=O)[O-])ccc2Cl)C2C(=O)CC(C)(C)CC2=O)C(=O)C1,7.7,?,7.5%,/
Cc1ccc(C(=O)c2cc(C)sc2N)cc1,0.3,2.1%[57.1 µM],-1.2%[57.1 µM],1.7%
C/C=C1\COC(C(=O)NCc2cccc(OC)c2OC)(C(F)(F)F)C=C1C=C(C)C (stereo not given),/,-17.9%,-6.1%,/
Cc1csc(NC(=O)/C=C/c2ccco2)n1,1.4,?,-13.0%,-0.1%
O=C(/C=C/c1ccco1)Nc1nc(-c2ccccc2)cs1,1.0,-10.9%,-9.3%,-3.4%
COc1ccc(/C=N\n2nnc3ccccc32)cc1,-59.0*,7.9%,5.8%[57.1 µM],3.0%
CCc1ccc(NC(=O)CSc2ccc(-c3ccco3)nn2)cc1,-2.9,?,1.1%,0.2%
Cc1sc(/C=C2\C(=O)ON=C2c2ccccc2)cc1Br,/,/,/,0.5%
Cc1ccc(N2C(=O)CC(N(O)C3CC(=O)N(c4ccc(C)cc4)C3=O)C2=O)cc1 (stereo not given),4.0,?,2.1%[57.1 µM],1.3%
SMILES,PI4K2A inh,rTrxR1 inhibitor,TrxR1 substrate,GALK inhibitor
CCCCCCC(=O)N(O)C1CC(=O)N(c2ccc(Cl)cc2)C1=O (stereo not given),-6.0,11.2µM*,8.9%[57.1 µM],4.8%
CC1(C)Cc2c(C#N)c(N3CCN(C(=O)c4ccccc4Cl)CC3)nc(-c3ccco3)c2CS1,-52.6*,12.6µM*,24.4%[57.1 µM],-2.8%
O=C(CCN1Cc2ccccc2C1)c1ccc2c(c1)OCCO2,8.2,0.316µM*,-4.0%,5.4%
CCOC(=O)/C=C/C(=O)OCC(=O)Nc1c(Cl)cccc1Cl,-1.8,50.1µM*,1.8%,1.3%
CCOC(=O)/C=C/C(=O)OCC(=O)Nc1ccc(Cl)cc1Cl,14.5,?,8.6%[57.1 µM],0.8%
O=C(c1ccco1)N1CCN(CC(=O)N2CCCc3c2c(=O)oc2ccc(O)cc32)CC1,-2.7,15.8µM*,-8.6%[57.1 µM],-0.3%
Cc1ccc(N(Cc2cc(=O)[nH]c3ccccc23)C(=O)CCl)c(C)c1,8.8,79.4µM*,5.1%,-5.2%
O=[N+]([O-])/C(C(=C(Cl)Cl)N1CCN(Cc2ccccc2)CC1)=C1\NCCN1Cc1ccc(Cl)nc1,0.3,12.2%[57.1 µM],8.3%[57.1 µM],0.6%
O=C(CCl)N(c1ccccc1)c1c[nH]c2ccccc12,19.8,2.24µM*,2.4%,-11.1%
CCOC(=O)c1cc2c(=O)n3ccccc3nc2n(Cc2ccco2)c1=NC(=O)c1cccc(Br)c1,-13.6,3.98µM*,18.3%[57.1 µM],/
Nc1nnc2cc(F)ccc2n1,-5.4,/,/,/
C/C=C1\COC(C(=O)NCc2ccccn2)(C(F)(F)F)C=C1C=C(C)C (stereo not given),/,3.98µM*,8.8%,/
Cc1cccc(-n2ccnc2SCC(=O)Nc2ccccc2C(F)(F)F)c1,6.7,18.1%[57.1 µM],-3.6%[57.1 µM],/
CSc1nnc(-c2ccccc2)o1,2.9,9.1%[57.1 µM],6.8%[57.1 µM],10.3%
O=C(O)Cc1ccc2c(c1)C(=O)c1ccccc1CO2,-4.6,/,/,/
O=C(N/N=C\c1ccccc1)c1cccc(C(=O)N/N=C\c2ccccc2)n1,-3.1,11.6%,1.3%,/
CC(Oc1ccccc1)C(=O)Nc1ccc(S(=O)(=O)N2CCN(C)CC2)cc1 (stereo not given),-5.3,28.1%,13.3%,/
CCOC(=O)c1nc(S(C)(=O)=O)ncc1N1CCOCC1,-2.0,3.6%,2.6%,-2.9%
CC(=O)O[C@@H]1[C@@]2(C)O[C@H]2CC[C@]23O[C@H]2[C@H](OC3=O)C2=C(C)C(=O)O[C@@]21O,-24.8,50.1µM*,18.4%,/
COc1cc(CNc2ccc3c(c2)CCC3)cc(OC)c1O,7.8,0.398µM*,6.6%,0.0%
COc1ccc(-c2oc3ccccc3c2C(=O)Oc2ccccc2)cc1,1.3,15.8µM*,203.1%[57.1 µM],/
CCN(CC)CC(C)(C)C(=O)/C=C/c1ccc(/C=C/C(=O)C(C)(C)CN(CC)CC)cc1,14.2,2µM*,-11.3%,/
COc1ccc2c(CNCc3cccs3)c(C(=O)O)n(Cc3cccc(F)c3)c2c1,-2.4,8.5%,1.4%,/
C=CCn1c(SCC(=O)NCc2ccco2)nnc1-c1ccc2ccccc2n1,-2.3,79.4µM*,-7.3%,-1.0%
COc1ccc(OC)c(N(CC(=O)NCCSCc2ccco2)S(=O)(=O)c2ccccc2)c1,-1.0,-33.8%,3.3%,-1.0%
O=C(COC(=O)/C=C/c1ccco1)Nc1ncc(Cl)cc1Cl,-3.2,50.1µM*,-4.9%,1.0%
CC(Oc1ccccc1Cl)C(=O)Nc1ccc(S(=O)(=O)N2CCN(C)CC2)cc1 (stereo not given),?,20µM*,-1.9%,/
Cc1scc(C(=O)NCc2ccco2)c1-c1ccccc1,-16.9,14.1µM*,-1.0%,0.3%
O=C(c1ccc(S(=O)(=O)Cc2cc(F)ccc2F)c([N+](=O)[O-])c1)N1CCCC1,22.5,10µM*,-9.0%[57.1 µM],-1.2%
O=C(O)Cc1ccc2sc(-c3ccccc3)nc2c1,-67.1*,5.3%,8.3%,7.5%

# Assay outcomes deposited in PubChem by National Center for Advancing Translational Sciences (NCATS).
